Results published in PubChem BioAssay (NCI).
This is part of a sample that, as a whole, favours compounds with a hit. Of some 83,000 tested, about 20% had one in any assay.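 Testing used 96-well plates and a 48-hour single-concentration exposure. Example: -40 means 40% of the starting cells died.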 A number with no mark means an inactive call. Calls of active or inactive are those of the source. Rule for the calls: active = growth percent below 10; inactive = the rest.

Experiments:
Test in all cases: NCI-60 one-dose screen, 48 h (100 = growth as untreated, 0 = no growth, -100 = all killed)
SK-MEL-2 melanoma = details: 10 µM unless noted
EKVX NSCLC = details: 10 µM unless noted
SN12C renal = details: 10 µM unless noted
TK-10 renal = details: 10 µM unless noted
ACHN renal = details: 10 µM unless noted
CAKI-1 renal = details: 10 µM
A498 renal = details: 10 µM unless noted
CCRF-CEM leukemia = details: 10 µM unless noted
UO-31 renal = details: 10 µM unless noted
MOLT-4 leukemia = details: 10 µM unless noted

Row | SMILES | growth (SK-MEL-2 melanoma) | growth (EKVX NSCLC) | growth (SN12C renal) | growth (TK-10 renal) | growth (ACHN renal) | growth (CAKI-1 renal) | growth (A498 renal) | growth (CCRF-CEM leukemia) | growth (UO-31 renal) | growth (MOLT-4 leukemia)
1 | Cn1cnc([N+](=O)[O-])c1N1c2ccncc2Sc2ccncc21 | 94.2% | 78.8% | 113% | 132% | 75.8% | 85.7% | 93.1% | 94.7% |  | 
2 | O=c1nc(N2CCOCC2)oc2c(-c3cccc4ccccc34)cccc12 | 100% | 81.1% | 82.3% |  | 81.6% |  |  | 91.5% | 53.4% | 93.1%
3 | O=S1(=O)N(CCNc2nccc(-c3c(-c4cccc(O)c4)nc4sccn34)n2)CCN1Cc1ccccc1 | 19.2% | 90.9% | 64.1% |  | 41.1% |  | -20.9% (active) | 31.9% | 43.8% | 63.1%
4 | COc1cc(NC(=O)c2cc(OC)c3ccn(C)c3c2)cc2c1C[C@]1(C)CC[C@@H](O)C(C)(C)[C@H]1O2 | 31.1% | 65.2% |  | 90% | 36.6% |  | 1.9% (active) | 19.6% | 2.9% (active) | 6.92% (active)
5 | COc1cc(NC(=O)C#Cc2ccccc2)c(OC)cc1Cl | 60.4% | 62.7% |  | 111% |  |  | 100% | 11.1% | 40.4% | 22.4%
6 | Nc1n[nH]c2cccc(C#Cc3cccc(NC(=O)c4cccc(C(F)(F)F)c4)c3)c12 | 8.52% (active) | 65.4% |  | 41% | 28.6% |  |  | 28.8% | 3.58% (active) | 
7 | COc1cc(/C=C2/Oc3cc4occc4c(OC)c3C2=O)ccc1OCC(=O)Nc1ccncc1 | 102% | 97.4% |  | 127% |  |  |  | 103% | 70.3% | 110%
8 | CN(C)CC/C=C1\c2ccccc2Sc2ccc(Cl)cc21 | 89.6% | 78.6% |  | 75.8% |  | 52.7% | 89.5% | 59.4% | 41.3% | 44.8%
9 | CCOc1ccc(-n2c(-c3cc(OC)c(OC)c(OC)c3)nnc2-c2ccc(OC)cc2N)cc1 | 65.6% | 82.4% |  | 70% |  |  | 67.3% | 42.3% | 57.4% | 36.8%
10 | C=C1C(=O)O[C@H]2[C@H]1CC/C(COC(=O)c1ccc(C#N)cc1)=C\CC[C@@]1(C)O[C@@H]21 | 37.9% | 16% |  | 40.2% | 0.811% (active) |  | 99.7% | -25.8% (active) | -1.25% (active) | -29.3% (active)
11 | COc1ccc(/C=C2/C(=O)Nc3cc(Cl)c(-c4csc(N)n4)cc32)cc1 | 35% | 46.5% |  | 84.4% |  |  | 25.1% | 31.7% | 55.6% | 28.2%
12 | CCC1CN2C(=N1)c1ccccc1-c1cc(Cl)ccc12 (stereo unspecified) | -14.9% (active) | 22.9% |  | 34.7% | 2.38% (active) |  | 56.9% | 13.4% | -43% (active) | -24.8% (active)
13 | COC(=O)/C=C/C(=O)c1cc(C)cc(C)c1O | 99.2% | 95.9% |  | 96.9% |  |  | 105% | 90.3% | 88% | 
14 | COc1cc(C(=O)C[n+]2ccccc2)ccc1OC(C)=O | 102% | 100% |  |  | 105% |  | 78.9% | 95.9% | 104% | 98.2%
15 | COc1ccc(-c2nn(-c3ccc(NC(=O)c4ccc(Cl)c(C(F)(F)F)c4)cc3)cc2-c2ccncc2)cc1Cl | 4.6% (active) | 34.8% |  |  | 27.3% |  |  | 23.4% | -26.8% (active) | 1.35% (active)
16 | CC(/C=C/C=C(\C)[C@H](O)[C@H](C)C(=O)O[C@H]1C[C@H](C)C=C2C=C[C@@]3(C)O[C@@H](O)CC(=O)[C@]3(C)[C@H]21)=C\C=C\C(=O)O | -46.9% (active) | -0.933% (active) |  | 15.5% |  |  | -38.9% (active) | 8.62% (active) | 18.8% | 1.42% (active)
17 | CCCC(=O)Oc1ccc(/C(=C(\C)c2ccc(OC)cc2)c2ccc(OCCN3CCCCC3)cc2)cc1 | 80.9% | 89.1% |  |  | 91.8% |  | 80.7% | 83.3% | 65.2% | 72.5%

Row | SMILES | growth (SK-MEL-2 melanoma) | growth (EKVX NSCLC) | growth (SN12C renal) | growth (TK-10 renal) | growth (ACHN renal) | growth (CAKI-1 renal) | growth (A498 renal) | growth (CCRF-CEM leukemia) | growth (UO-31 renal) | growth (MOLT-4 leukemia)
18 | O=C(Nc1cccc([N+](=O)[O-])c1)Nc1cccc([N+](=O)[O-])c1 | 53.9% | 50.4% |  | 39% |  |  | 33.1% | 15.5% | 46.6% | 9.18% (active)
19 | O=C(Nc1ccc(-n2ccc3c(NC(=O)c4ccccc4)ncnc32)cc1)c1cccc(C(F)(F)F)c1 | 85.8% | 63.5% |  |  | 34% | 27.9% |  | 28.2% | 45.9% | 19.7%
20 | O=C1/C(=C/c2cccc3cnccc23)Cc2cc(F)ccc21 | 94.6% | 91.2% |  |  | 95.7% | 84.5% | 97.2% | 110% | 70.4% | 82.1%
21 | Cc1ccccc1C[P+](c1ccccc1)(c1ccccc1)c1ccccc1 | 2.07% (active) | 29.5% |  | 36.1% | 71% |  | 89.5% | 24.9% | 76.6% | 35.7%
22 | Nc1nc(Cl)c2c(C(F)(F)F)cn(CC3CCNCC3)c2n1 | 87.9% | 88.8% |  | 91.5% | 104% |  | 107% | 51.9% | 91.6% | 45.8%
23 | CCOc1ccc(Cc2nccc3cc(OCC)c(OCC)cc23)cc1OCC | 80.4% | 42% |  | 68.6% |  |  |  | 58.7% | 37.5% | 27.2%
24 | Nc1nc(-c2cc3c(cc2Cl)NC(=O)/C3=C/c2ccccc2)cs1 | 71.3% | 34.7% |  | 100% |  |  | 60% | 16.1% | 45.6% | 21.8%
25 | Cc1c(Cl)ccc2c(C(=O)Cl)cc(-c3ccccc3)nc12 | 106% | 95.6% |  | 105% |  |  | 84.4% | 88.1% | 90.1% | 
26 | CC(=O)CC/C=C(\C)[C@H](O)[C@H](C)C(=O)O[C@H]1C[C@H](C)C=C2C=C[C@@]3(C)O[C@@H](O)CC(=O)[C@]3(C)[C@H]21 | -59.7% (active) | -28.8% (active) |  | -27.4% (active) |  |  |  | 4.28% (active) | -28.6% (active) | -7.91% (active)
27 | COc1cc(NS(C)(=O)=O)ccc1Cc1c2ccccc2nc2ccccc12 | 104% | 45.3% |  | 23.9% |  | -4.78% (active) | -8.76% (active) | 3.42% (active) | -5.05% (active) | 4.35% (active)
28 | O=c1c2ccccc2sc2c(NCCN3CCOCC3)nc3ccccc3c12 | 102% | 70.9% |  |  | 43.5% |  | 43.7% | 36.3% | 47.6% | 37%
29 | ClC1c2ccccc2CCc2ccccc21 | 87.8% | 94% |  | 101% | 95.8% |  | 102% | 98.7% | 60% | 107%
30 | O=C(COc1ccc(Cl)cc1Cl)N1N=C(c2ccc(Cl)cc2Cl)CC1(O)c1cc(F)c(Cl)cc1Cl (stereo unspecified) | 95.3% | 87.7% |  | 139% | 234% |  | 142% | 125% | 76.3% | -47.9% (active)
31 | Cc1ccc2nc(-c3ccc(-n4on4-c4ccc(/C=C/c5ccc(-n6on6-c6ccc(-c7nc8ccc(C)cc8s7)cc6)cc5S(=O)(=O)O)c(S(=O)(=O)O)c4)cc3)sc2c1 | 112% | 112% |  |  | 105% | 106% | 112% | 100% | 90.4% | 93.9%
32 | C=C1C(=O)O[C@H]2[C@H]1CC/C(CNC(=O)/C1=C/CC[C@@]3(C)O[C@H]3[C@H]3OC(=O)C(=C)[C@@H]3CC1)=C\CC[C@@]1(C)O[C@@H]21 | 88.7% | 86.2% |  | 102% | 97.6% |  | 94.6% | 42.6% | 95.5% | 93.5%
33 | COc1ccc(-c2nnc(SCC(=O)Nc3ccc(C(=O)/C=C/c4ccc(OC)c(OC)c4)cc3)o2)cc1 | 94.1% | 90% |  | 95.9% |  |  | 103% | 77.7% | 73.8% | 68.1%
34 | CCCCNC(=O)Oc1ccc(/C(=C(/CC)Cc2ccccc2)c2ccc(OCCCN(C)C)cc2)cc1 | 86.8% | 67.5% |  | 91.9% | 92.5% |  | 76.2% | 77.1% | 60.5% | 63.4%
